For test [1], the target named is Solute carrier family 12 member 5 (Homo sapiens) (UniProt Q9H2X9). The test can be described thus: retest of KCC2 transport modulators without sodium – cell-based, HEK293 KCC2, thallium flux, secondary assay, confirmation (AID 1713;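 active means thallium flux slope above the same plate's solvent-only control mean plus 3 SD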). The settings on record: FluoZin2 fluorescence, at 10 µM, stronger effect = higher value.
Another test in a line: PubChem AID 1714.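 Further: raw slope of fluorescence over initial fluorescence between 10 and 20 s after thallium.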 Particulars: HEK293-KCC2 + bumetanide/ouabain, thallium flux FluoZin2; at 10 µM; stronger effect = higher value.
In test [2] the target is Solute carrier family 12 member 5 (Homo sapiens) (UniProt Q9H2X9). The test can be described thus: retest of KCC2 transport modulation, ouabain-free – cell-based, HEK293 KCC2, thallium flux, FluoZin2, secondary assay 2, confirmation (AID 1715;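 active means thallium flux slope more than 3 SD above or below the plate's solvent-only control mean, mostly below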;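 further: raw slope with 0.1% DMSO as baseline and bumetanide as block control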). Particulars: HEK293-KCC2, thallium flux FluoZin2 fluorescence; at 10 µM; actives lie on both sides; F/F0 rise rate, 10–20 s post-thallium.

Test [3] in a line: compound effects on native HEK Tl+ uptake – HEK cells, counterscreen 1, counter-screen for KCC2 modulator project, confirmation (AID 1716). The settings on record: HEK293 parental cells, thallium flux FluoZin2, ouabain; at 10 µM; baseline-ratio fluorescence slope, 10–20 s after thallium.
Test [4] addresses Solute carrier family 12 member 5 (Homo sapiens) (UniProt Q9H2X9). Briefly: modulation of KCC2 thallium flux in HEK cells – cell-based, ouabain, retest, confirmation (AID 1717;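 active means thallium flux slope beyond 3 SD from same-plate DMSO control mean in most replicates, usually higher, sometimes lower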;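 further: slope of initial-normalized fluorescence between seconds 10 and 20 after thallium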). Particulars: HEK293-KCC2, thallium flux FluoZin2 fluorescence, at 10 µM, bidirectional: low = inhibitor, high = activator.
Test [5] in a line: native HEK Tl+ uptake effects, second counter-screen – HEK cells, counterscreen 2, counter-screen for KCC2 modulator project, confirmation (AID 1718;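 active means thallium flux slope above the same plate's solvent-control mean plus 3 SD in both duplicate wells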;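 further: run without ouabain in cells lacking the KCC2 cotransporter; slope of fluorescence scaled to its starting value between 10 and 20 s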). Particulars: HEK293 parental, thallium flux FluoZin-2 fluorescence slope; at 10 µM.

The record followed here is PubChem BioAssay.

Some of the results follow. Inconclusive results are not listed. Values without a mark were called inactive. Calls of active or inactive are those of the source.

Sequence of Solute carrier family 12 member 5 (Homo sapiens) (Q9H2X9 whole entry, looked up): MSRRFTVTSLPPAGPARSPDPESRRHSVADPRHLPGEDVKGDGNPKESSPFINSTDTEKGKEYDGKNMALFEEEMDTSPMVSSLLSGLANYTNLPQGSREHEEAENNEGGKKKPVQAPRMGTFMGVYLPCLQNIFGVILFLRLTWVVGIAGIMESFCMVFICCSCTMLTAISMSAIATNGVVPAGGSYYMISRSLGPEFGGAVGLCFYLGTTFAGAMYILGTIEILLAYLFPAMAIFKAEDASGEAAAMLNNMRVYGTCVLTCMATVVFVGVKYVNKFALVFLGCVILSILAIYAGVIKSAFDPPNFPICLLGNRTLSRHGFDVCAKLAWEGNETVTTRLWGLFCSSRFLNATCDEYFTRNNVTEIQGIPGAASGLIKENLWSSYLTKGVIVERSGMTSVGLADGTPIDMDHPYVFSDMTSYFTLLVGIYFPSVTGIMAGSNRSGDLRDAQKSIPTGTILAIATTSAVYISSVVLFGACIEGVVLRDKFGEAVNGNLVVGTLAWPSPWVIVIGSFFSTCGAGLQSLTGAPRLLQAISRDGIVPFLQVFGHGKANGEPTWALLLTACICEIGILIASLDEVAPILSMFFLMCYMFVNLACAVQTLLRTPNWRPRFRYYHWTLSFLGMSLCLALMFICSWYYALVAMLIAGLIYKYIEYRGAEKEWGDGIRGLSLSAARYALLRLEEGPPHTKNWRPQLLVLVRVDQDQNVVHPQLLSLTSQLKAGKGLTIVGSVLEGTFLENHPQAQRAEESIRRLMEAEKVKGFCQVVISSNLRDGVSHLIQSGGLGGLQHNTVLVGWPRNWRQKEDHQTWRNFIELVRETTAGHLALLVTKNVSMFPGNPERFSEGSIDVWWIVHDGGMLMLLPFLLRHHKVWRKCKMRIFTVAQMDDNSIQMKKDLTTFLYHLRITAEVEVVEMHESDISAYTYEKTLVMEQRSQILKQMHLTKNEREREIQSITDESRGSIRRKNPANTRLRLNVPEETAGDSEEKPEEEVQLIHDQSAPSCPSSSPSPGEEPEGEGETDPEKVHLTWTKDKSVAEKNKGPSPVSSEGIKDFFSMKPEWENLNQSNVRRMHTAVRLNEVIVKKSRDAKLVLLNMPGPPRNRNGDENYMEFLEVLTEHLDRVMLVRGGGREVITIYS

Regarding `COc1ccccc1/C=C/C=N/n1c(-c2ccc(Cl)cc2Cl)n[nH]c1=S`, the normalised thallium flux (F/F0 slope) in test [1] is 0.0112. Also, the normalized thallium flux was 0.0155 (active) in “PubChem AID 1714” and 0.0312 in test [2]. Also, the thallium flux rate (normalised fluorescence) in test [3] is 0.0105 (active). Further, the raw Tl+ flux slope (below DMSO = inhibition, above = activation) in test [4] is 0.0229. In addition, the thallium flux slope in test [5] was 0.011.
On to `O=C(CCC(=O)OCc1cccc(C(=O)Oc2ccccc2)c1)Nc1cccc2ccccc12`, for which the normalised thallium flux (F/F0 slope) in test [1] is 0.00618. Besides, the normalized thallium flux in the test “PubChem AID 1714” is 0.00434; in test [2], 0.0284. Besides, the thallium flux rate (normalised fluorescence) in test [3] is 0.00695. In test [4], the raw Tl+ flux slope (below DMSO = inhibition, above = activation) was 0.0171. Also, the thallium flux slope in test [5] is 0.00997.
With `O=C(O)CCN(Cc1ccccc1)S(=O)(=O)c1c(Cl)cccc1Cl`, the normalised thallium flux (F/F0 slope) in test [1] is 0.00789. The normalized thallium flux in “PubChem AID 1714” is 0.00499; in test [2], 0.027 (active). Besides, the thallium flux rate (normalised fluorescence) in test [3] is 0.00714. The raw Tl+ flux slope (below DMSO = inhibition, above = activation) in test [4] is 0.012 (active). In addition, the thallium flux slope in test [5] was 0.0112.
Consider `CCOc1cccc(/C=N/N2C(=O)CSC2=S)c1O`, for which the normalised thallium flux (F/F0 slope) in test [1] is 0.00656. Moreover, the figures for the normalized thallium flux (in the test “PubChem AID 1714”; in test [2]) were 0.0152 (active) and 0.0319, respectively. The thallium flux rate (normalised fluorescence) in test [3] was 0.0178 (active). In addition, the thallium flux slope in test [5] is 0.0167 (active).
`COC(=O)c1cccnc1NC(=S)NC(C)C`: in test [1], the normalised thallium flux (F/F0 slope) was 0.0244 (active). In addition, the normalized thallium flux was 0.0413 (active) in “PubChem AID 1714” and 0.0368 in test [2]. In addition, the thallium flux rate (normalised fluorescence) in test [3] is 0.035 (active). In addition, the raw Tl+ flux slope (below DMSO = inhibition, above = activation) in test [4] is 0.0394 (active). Further, the thallium flux slope in test [5] is 0.0178 (active).
On to `O=C(CSC1=NCCS1)Nc1nc(-c2ccccc2)cs1`, for which the normalised thallium flux (F/F0 slope) in test [1] is 0.0102. The normalized thallium flux in “PubChem AID 1714” was 0.00549; in test [2], 0.0253 (active). Further, the thallium flux rate (normalised fluorescence) in test [3] was 0.00757. The raw Tl+ flux slope (below DMSO = inhibition, above = activation) in test [4] was 0.0163 (active). Further, the thallium flux slope in test [5] is 0.0115.
As for `CCOc1ccccc1C1CC(c2ccc(Cl)cc2)Nc2nc(N)nn21` (stereo not drawn), the normalised thallium flux (F/F0 slope) in test [1] was 0.0061. Moreover, the values for the normalized thallium flux (in the test “PubChem AID 1714”; in test [2]) were 0.00475 and 0.0277, respectively. Besides, the thallium flux rate (normalised fluorescence) in test [3] was 0.00745. For the same compound, in test [4], the raw Tl+ flux slope (below DMSO = inhibition, above = activation) was 0.0177. The thallium flux slope in test [5] is 0.00975.
Turning to `CN(C)CCn1c(=S)[nH]c2ccc(Cl)cc2c1=O`, the normalised thallium flux (F/F0 slope) in test [1] was 0.00617. Further, the normalized thallium flux in “PubChem AID 1714” was 0.0089 (active); in test [2] it was 0.0337. Further, the thallium flux rate (normalised fluorescence) in test [3] was 0.0128 (active). The thallium flux slope in test [5] was 0.0165 (active).
For the compound `CSc1sc(C(=O)NNC(=O)c2ccc(Cl)cc2)c2c1C=CCC2`, in test [1], the normalised thallium flux (F/F0 slope) is 0.0166 (active). Also, the normalized thallium flux is 0.0484 (active) in the test “PubChem AID 1714” and 0.0343 in test [2]. Besides, the thallium flux rate (normalised fluorescence) in test [3] was 0.0305 (active). The raw Tl+ flux slope (below DMSO = inhibition, above = activation) in test [4] is 0.0333 (active). In addition, the thallium flux slope in test [5] was 0.0136 (active).
As for `O=C(COC(=O)c1cc([N+](=O)[O-])ccc1NCc1ccccc1)NC1CCCCC1`, in test [1], the normalised thallium flux (F/F0 slope) was 0.00664. The normalized thallium flux is 0.00478 in the test “PubChem AID 1714” and 0.0252 (active) in test [2]. The thallium flux rate (normalised fluorescence) in test [3] was 0.00762. Besides, in test [4], the raw Tl+ flux slope (below DMSO = inhibition, above = activation) was 0.0168 (active). The thallium flux slope in test [5] is 0.0115.
